Assay results: PMC4336329 (PLoS ONE, 2015)
Screen size: about 310,000 compounds; about 14,000 (4.5%) showed an effect of 50% or more. The effect is printed as a negative number. This is one part of a sample in which strong results are shown more often than they occur.

biological target: human ether-à-go-go-related gene (hERG) potassium channel (human, UniProt Q12809); assay: primary screen, population patch clamp on CHO cells stably expressing hERG; higher = less effect of the substance
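Also: peak tail current of the secondary pulse compared with the same well before compound.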

Chain of human ether-à-go-go-related gene (hERG) potassium channel (Q12809 whole entry, looked up): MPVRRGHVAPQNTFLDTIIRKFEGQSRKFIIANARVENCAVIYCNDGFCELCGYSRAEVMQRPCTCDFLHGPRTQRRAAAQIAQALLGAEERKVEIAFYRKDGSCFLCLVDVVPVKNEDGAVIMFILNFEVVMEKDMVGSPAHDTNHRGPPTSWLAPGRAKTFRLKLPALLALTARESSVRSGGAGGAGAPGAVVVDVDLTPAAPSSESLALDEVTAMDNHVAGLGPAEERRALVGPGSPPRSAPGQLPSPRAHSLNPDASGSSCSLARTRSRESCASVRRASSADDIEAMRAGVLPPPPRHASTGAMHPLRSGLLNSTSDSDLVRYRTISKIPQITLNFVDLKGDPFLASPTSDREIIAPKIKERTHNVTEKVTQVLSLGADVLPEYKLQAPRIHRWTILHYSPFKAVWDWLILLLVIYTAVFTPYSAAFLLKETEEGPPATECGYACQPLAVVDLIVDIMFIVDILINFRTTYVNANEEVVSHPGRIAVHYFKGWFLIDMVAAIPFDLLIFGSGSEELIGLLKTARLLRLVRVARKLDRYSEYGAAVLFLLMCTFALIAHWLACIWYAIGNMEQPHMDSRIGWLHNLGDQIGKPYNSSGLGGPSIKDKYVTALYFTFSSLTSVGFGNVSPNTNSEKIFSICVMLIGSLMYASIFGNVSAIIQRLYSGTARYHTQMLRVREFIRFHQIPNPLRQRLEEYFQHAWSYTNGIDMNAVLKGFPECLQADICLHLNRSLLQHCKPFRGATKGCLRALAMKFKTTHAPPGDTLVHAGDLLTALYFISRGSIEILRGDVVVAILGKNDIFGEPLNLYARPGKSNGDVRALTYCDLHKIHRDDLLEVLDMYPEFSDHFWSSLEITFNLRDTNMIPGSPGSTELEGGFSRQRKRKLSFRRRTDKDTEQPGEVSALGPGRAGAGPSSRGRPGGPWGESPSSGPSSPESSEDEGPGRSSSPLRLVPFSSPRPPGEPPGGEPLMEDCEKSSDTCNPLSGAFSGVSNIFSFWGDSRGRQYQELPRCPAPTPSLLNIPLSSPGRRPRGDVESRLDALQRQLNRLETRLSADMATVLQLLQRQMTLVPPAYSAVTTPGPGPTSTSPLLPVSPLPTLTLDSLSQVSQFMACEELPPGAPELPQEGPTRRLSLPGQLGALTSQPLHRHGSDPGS

| SMILES | hERG current change (%, negative = inhibition) at 10uM [%] |
| --- | --- |
| COc1ccc(CNC(=O)C[C@H]2C(=O)N(Cc3ccccc3)C[C@@H]2Cc2ccccc2)cc1 | 2.76 |
| CC(CCc1ccccc1)NC(=O)CN1CCN(Cc2ccc(Cl)cc2)C1=O (centres unmarked) | -53.2 |
| Cc1cc(-c2nn(-c3ccccc3F)cc2CN2CCN(c3ccccn3)CC2)c(C)s1 | 18.6 |
| Fc1cccc(NCc2ccoc2)c1 | -7.89 |
| Cc1ccc2cc(C)c3nnc(SCC(=O)Nc4nc5c(s4)CCCC5)n3c2c1C | -53.8 |
| Cc1ccc(S(=O)(=O)Nc2ccc3c(c2)nc(CCN2CCCCC2)n3C)cc1 | -63.6 |
| CC(C)CCn1nnnc1C(c1ccc(F)cc1)N1CCN(C(=O)c2ccco2)CC1 (centres unmarked) | -38.1 |
| CCn1c(=N)n(CC(=O)c2cccc(OC)c2)c2ccccc21 | -16.6 |
| CC(C)CCN1CCN(Cc2cccc3cccnc23)CC1CCO (centres unmarked) | -26.2 |
| C1CCN(Cc2nnnn2C2CCCC2)CC1 | 11.4 |
| CCc1nc(C)ccc1OCC(=O)N(CC)CC.O.O=C(O)C(=O)O | -30.9 |
| CCCCC1=CC2=CC(=O)C(C)(OC(=O)CC)C(=O)C2=CN1Cc1ccc2c(c1)OCO2 (centres unmarked) | -55.3 |
| COc1cc(/C=C2/C(=N)N3C=CSC3=NC2=O)ccc1OCCCOc1cc(C)ccc1C | 2.54 |
| CCOc1ccccc1C(=O)Nc1cc(OC)ccc1OC | -3.8 |
| COc1cccc(NC(=O)CCNS(=O)(=O)c2cccc3nsnc23)c1 | 1.56 |
| Br.CC(C)(C)C(=O)Cn1c(NCCCO)nc2ccccc21 | -7.81 |
| Cc1nc(N=C(N)N)nc2c(C)cccc12 | 25.2 |
| COc1ccc(S(=O)(=O)N(CC(=O)N2CCN(C)CC2)c2ccc(C)cc2)cc1OC | -11 |
| COc1ccc(C2C(C(=O)N3CCN(c4ccccn4)CC3)CCC(=O)N2c2cc(OC)c(OC)c(OC)c2)cc1 (centres unmarked) | 9.77 |
| Cc1nc2c(c(C)nn2-c2ccccc2)c(C)c1CCC(=O)NCCCOC(C)C | -34.7 |
| C/C(N)=C(/C#N)C(=O)COC(=O)C1CCN(C(=O)c2ccc(Cl)cc2)CC1 | -14.3 |
| O=C(CSc1nnc(Cc2cccs2)n1Cc1ccco1)Nc1ccc(Cl)cc1Cl | -57.1 |
| COc1ccc(NC(=O)CCSc2ccc3ccccc3n2)cc1 | -11.7 |

| SMILES | hERG current change (%, negative = inhibition) at 10uM [%] |
| --- | --- |
| Cc1nnc(SC(C)C(=O)Nc2ccc(Cl)cn2)n1Cc1ccccc1 (centres unmarked) | -17.3 |
| COc1ccc(CNC(=O)c2cc(-c3ccc(OC)c(OC)c3)on2)cc1 | 6.84 |
| CCN(CC(=O)Nc1ccc(NC(C)=O)cc1)C(=O)C1CCCN(C(=O)c2ccc(Cl)cc2)C1 (centres unmarked) | -3.75 |
| NS(=O)(=O)c1ccc(CCNC(=O)CCc2nc3sc4c(c3c(=O)[nH]2)CCCC4)cc1 | 17.6 |
| CC(=O)c1ccc(OCC(O)CNCc2ccc3c(c2)OCO3)cc1 (centres unmarked) | -26.1 |
| COc1ccc(CCNC(=S)Nc2ccc(C)cc2C)cc1 | 2.89 |
| COc1ccccc1CN(C)C(=O)c1cc(-c2cccs2)nc2ccccc12 | 4.13 |
| COc1cc2nc(N(CCN(C)C)C(=O)c3ccc4ccccc4c3)sc2cc1OC.Cl | -40.8 |
| O=C(Nc1ncccc1O)c1ccc2c(c1)OCO2 | 3.08 |
| CCN(CC)S(=O)(=O)c1cccc(-c2nnc(SCC(=O)c3ccc(Cl)s3)n2C)c1 | -52.7 |
| CCCN(CC1CC1)CC(O)c1ccccc1.O=C(O)C(=O)O (centres unmarked) | 4.51 |
| CC(=O)N1CCN(c2ccccc2NC(=O)COc2ccc(Br)cc2)CC1 | -9.2 |
| CCc1ccc(CN(C)C(=O)c2cc(=O)c3ccccc3o2)cc1 | -66.4 |
| COc1ccc(Nc2c3ccccc3nc3ccccc23)cc1 | -69.6 |
| CCOC(=O)CSc1nc2c(c(=O)[nH]c(=O)n2C)n1C/C=C(/C)Cl | -43.7 |
| COc1ccc(C(C(=O)NC2CCCCC2)N(C(=O)c2snc(C(N)=O)c2N)c2ccc(OC)cc2OC)cc1 (centres unmarked) | 9.37 |
| O=C(CN1CCC(n2nnc3cc(F)ccc32)CC1)N1CCc2ccccc2C1 | -58.1 |
| Cc1ccccc1N1CCN(C2CCCN(C(=O)c3ocnc3C)C2)CC1 (centres unmarked) | -16.9 |
| O=C(OCC#CCSc1nnc(-c2ccncc2)o1)c1cccs1 | -53.2 |
| O=C1N(Cc2cccnc2)C[C@@H]2C[C@@H](c3ccc4nsnc4c3)N3CCC[C@@]123 | -11.3 |
| Cc1ccc(-c2noc(C3CCCCC3)n2)cc1 | 16.1 |
| CC1(C)CC(=O)c2cc(OCC(=O)NCCCN3CCN(c4ccc(F)cc4)CC3)ccc2O1 | -72.9 |
| Fc1ccc(Br)cc1C1C=C(c2ccc(Br)s2)Nc2ncnn21 (centres unmarked) | 9 |

| SMILES | hERG current change (%, negative = inhibition) at 10uM [%] |
| --- | --- |
| O=C(O)c1ccc(Nc2nc3c(s2)CCCC3)cc1 | -81.3 |
| Cc1cc(NC(=O)c2cc(CC(C)C)on2)n(-c2ccccc2)n1 | 9.57 |
| Nc1nc2n(n1)C(c1c(F)cccc1Cl)CC(c1ccc(F)cc1)N2 (centres unmarked) | -62.4 |
| Cc1cccc(OCC(=O)N2CCN(C(=O)c3ccc([N+](=O)[O-])cc3)CC2)c1 | -68.8 |
| CCn1c(SCC(=O)Nc2ccc(C(C)=O)cc2)nc2nc3c(cc2c1=O)COC(C)(C)C3 | 13.8 |
| Cc1c(C(=O)Nc2cc(S(=O)(=O)N3CCOCC3)ccc2N2CCN(C)CC2)oc2ccccc12 | -10.8 |
| CCn1c(SCC(=O)Nc2cc(C)on2)nnc1-c1ccccc1 | -3.05 |
| O=C(NCC(c1ccco1)N1CCc2ccccc21)c1ccccc1F (centres unmarked) | -19.8 |
| OCC1(CCOc2ccccc2)CCN(Cc2ccc3cccc(F)c3n2)CC1 | -83 |
| COc1cc(OC)c(OC)cc1CNC(=O)c1cc(=O)c2ccccc2o1 | 8.48 |
| COCCn1cnc2c(c1=O)c1nc3ccccc3nc1n2/N=C/c1ccco1 | -7.29 |
| Cc1nn(CCCC(=O)NCc2ccc(Cl)cc2)c(C)c1[N+](=O)[O-] | -41.9 |
| COc1ccc(CN2CCCC(C(=O)N3CCCCC3)C2)c(OC)c1.O=C(O)C(=O)O (centres unmarked) | -26.7 |
| O=C(c1ccc(N2CCCC2)c([N+](=O)[O-])c1)N1CCN(S(=O)(=O)c2ccc(Cl)cc2)CC1 | -36.2 |
| COc1ccc(-n2c(CN3CCC(C)CC3)nc3ccc([N+](=O)[O-])cc3c2=O)c(OC)c1 | 4.93 |
| COc1ccc2nc(/C=N/NC(=O)CCCCCNC(=O)OC(C)(C)C)ccc2c1 | -0.0758 |
| COc1ccc(-n2c(C)c(C)c3c(NCCCO)ncnc32)cc1 | -14.3 |
| CCC(CC)N1CCN(Cc2nc3ccc([N+](=O)[O-])cc3c(=O)n2-c2ccccc2F)CC1 | -57 |
| CC(C)OCCCNC(=S)N1CCC(C(=O)c2ccc3c(c2)OCCO3)CC1 | -22.9 |
| CCCNS(=O)(=O)c1ccc(OCC(=O)N2CCN(Cc3ccccc3)CC2)cc1 | -28.6 |
| COc1cc(C#N)ccc1OCC(=O)Nc1ccc(C)c(S(=O)(=O)N2CCOCC2)c1 | -36.1 |
| Cc1cc(NC(=O)c2ccc(S(=O)(=O)N(C)CC3CCCO3)cc2)no1 (centres unmarked) | 2.09 |
| COc1ccc(C2=NN(C(=O)CN3CCOCC3)C(c3nc4ccccc4[nH]3)C2)cc1 (centres unmarked) | -8.74 |

| SMILES | hERG current change (%, negative = inhibition) at 10uM [%] |
| --- | --- |
| Cc1ccc(CCNC(=O)C2CCC(=O)N(Cc3cccc(F)c3)C2)cc1 (centres unmarked) | -4.64 |
| CCN(Cc1ccccc1)C(=O)c1cccnc1 | 2.64 |
| O=c1cc(CSc2nc3cc(Cl)ccc3o2)nc2sccn12 | 10.4 |
| COc1ccc(-c2ccc(=O)n(Cc3cccc([N+](=O)[O-])c3)n2)cc1 | -21.2 |
| COc1ccc(CCNC(=O)c2ccc(N3CCCC3=O)cc2)cc1OC | 15.3 |
| CCOc1ccc(N(CC(=O)NCC2CCCO2)S(=O)(=O)c2ccc(C)cc2)cc1 (centres unmarked) | -10.3 |
| Cc1cc2ccccn2c1C(=O)c1ccc(NN)c([N+](=O)[O-])c1 | -6.4 |
| CCOc1ccccc1NC(=O)N1CCC(n2nnc3cc(C)ccc32)CC1 | -53.9 |
| CN1/C(=C/C(=O)c2nc(S(C)(=O)=O)ncc2Cl)C(C)(C)c2ccccc21 | -29.9 |
| Cc1cc(NC(=O)Nc2ccc(OCc3ccccc3)cc2)n(C)n1 | 23.8 |
| CN(C)C(=S)c1ccc2ccccc2n1 | 17.1 |
| CCOC(=O)CC1COCCN1C(=O)c1cc(COc2ccc(F)cc2Cl)on1 (centres unmarked) | -23.2 |
| O=C(Cn1cnc2ccccc21)OCC(=O)N1CCCc2ccccc21 | 8.8 |
| CC1=C(C(=O)OCc2ccccc2)C(c2ccccc2Cl)NC(=O)N1CCCCCC(=O)O (centres unmarked) | -12.4 |
| Cc1ccc(S(=O)(=O)N2CCN(CC(O)COc3ccccc3)CC2)cc1 (centres unmarked) | -16.2 |
| O=C(Nc1ccc(-c2nc3ccccc3o2)cc1)c1ccc(N2C(=O)C3C4C=CC(C4)C3C2=O)cc1 (centres unmarked) | 3.26 |
| COc1ccc(-c2nn(-c3ccccc3C)cc2CNCc2cccnc2)cc1F | -38.3 |
| O=C(CCCn1c(SCC(=O)NCC2CCCO2)nc2ccccc2c1=O)NCC1CCCO1 (centres unmarked) | -5.18 |
| Cc1cc(Cl)c2oc(C(=O)N3CCN(c4cccc(C)n4)CC3)c(C)c2c1 | 16.3 |
| Cc1ccc(C)c(-n2c(SCC(=O)Nc3nnc(C)s3)nnc2-c2ccoc2C)c1 | 5.96 |
